A number with no mark means an inactive call. Inconclusive results are not listed. Entries that show only a call come without a potency. Active and inactive are the calls of the source. The call rests on the fitted dose curve; in most records, active means well fitted inhibition curve with a large enough effect; inconclusive means small, poorly fitted or top-dose-only effect; inactive means no such curve, though single readings can be large or run the other way. *1 amine or outer side, *2 acyl side, *3 side chain or, on linkers, in order; H or OH if unused. Where a SMILES comes first, the peptide text is derived from it. Bridges are numbered along the chain shown (N, C = ends). [ ]: non-standard residue; d: D form. The star is where a group is joined. ξ: configuration not given here. X10 = NC1=NCCC(C(N[*:1])C(=O)[*:2])N1; ΔAla(3-NHCONH2) = NC(=O)NC=C(N)C(=O)O; ξβ3hOrn = NCCCC(N)CC(=O)*; Dap = NC[CH](N)C(=O)O
Experiment: qHTS assay for measurement of the activity of small molecule inhibitors on Zika virus induced Caspase-3 activity in human iPSC derived neural progenitor cells (hNPCs) (AID 1224857); further: nearly all actives have a fitted effect of over 65% in size
Conditions: hNPCs ZIKV-induced caspase-3/7, Caspase-Glo luminescence, 6 h; series mostly up to 45.7 µM
Procedure, shortened: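 Human iPSC-derived neural progenitor cells pretreated 1 hr with compounds, then infected with Zika virus (2 FFU/cell) for 6 hours at 37 C. Caspase-3/7 measured by Caspase-Glo luminescence; % inhibition calculated from induction scaled to uninfected (0%) and infected (100%) wells.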

Compound | Potency
COc1ccc(OC(=O)N(CC(=O)O)Cc2ccc(OCCc3nc(-c4ccccc4)oc3C)cc2)cc1 | inactive
Cc1ccc(-c2ccccc2C#N)cc1 | inactive
[O-][n+]1cccc(/C(Cl)=N/OC[C@@H](O)CN2CCCCC2)c1 | inactive
Cc1ccc2c(Cl)cc(Cl)c(O)c2n1 | inactive
CC(C)OP(=O)(CP(=O)(OC(C)C)OC(C)C)OC(C)C | inactive
COCCc1ccc(OCC2CO2)cc1 (configuration not stated) | inactive
O=C1Nc2ccccc2C1(c1ccc(O)cc1)c1ccc(O)cc1 | inactive
COc1cc(S(N)(=O)=O)cc(C(=O)O)c1OC | inactive
Cc1sccc1Br | inactive
COc1c(N2C[C@@H]3CCCN[C@@H]3C2)c(F)cc2c(=O)c(C(=O)O)cn(C3CC3)c12 | inactive
Cc1oc(-c2ccccc2)nc1CCC(=O)c1ccc(CC2SC(=O)NC2=O)cc1 (configuration not stated) | inactive
Cc1c(F)cc2c(=O)c(C(=O)O)cn3c2c1CCC3C (configuration not stated) | inactive
COC(=O)c1ccc(NC(C)=O)cc1OC | inactive
CC(=O)O[C@H]1CC[C@@]2(C)C(=CC[C@@H]3[C@@H]2CC[C@]2(C)C(C(C)=O)=CC[C@@H]32)C1 | inactive
CCOC(=O)c1ccc(O)c(O)c1 | inactive
OC1(c2ccc(Cl)cc2)CCNCC1 | inactive
O=C(CCCl)NCCc1ccccc1 | inactive
O=C1c2ccccc2CCc2ccccc21 | inactive
Cc1nc(C2CCCCC2)c(-c2ccc(S(N)(=O)=O)c(F)c2)o1 | inactive
CCOC(=O)CN1CCCC1=O | inactive

Experiment: qHTS assay for measurement of the activity of small molecule inhibitors on Zika virus induced Caspase-3 activity in human astrocytoma cells (AID 1224859)
Conditions: SNB-19 ZIKV-induced caspase-3/7, luminescence, 6 h; series mostly up to 45.7 µM
Procedure, shortened: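 SNB-19 astrocytoma cells, 250/well, pretreated 1 h with compounds, then Zika virus at 2 FFU/cell for 6 h at 37 C; Caspase-Glo 3/7 luminescence after 30 min; percent inhibition normalised to uninfected and infected controls.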

Compound | outcome | activity change, negative = inhibition
C/C=C(/C(=C/C)c1ccc(OC(C)=O)cc1)c1ccc(OC(C)=O)cc1 | inactive | 
CN1CC(=O)N2[C@H](c3ccc4c(c3)OCO4)c3[nH]c4ccccc4c3C[C@@H]2C1=O | inactive | 
O=c1[nH]c2ccccc2c(=O)n1CCCl | inactive | 
NCCCC(N)CC(=O)NCC1NC(=O)C(CO)NC(=O)C(N)CNC(=O)C(C2CCN=C(N)N2)NC(=O)C(=CNC(N)=O)NC1=O (stereo not drawn) (H-[Dap]S[Dap](ξβ3hOrn)[ΔAla(3-NHCONH2)][X10]; lactam 1-C; configuration not given here) |  | -8.34% [at 0.568 µM]
O=C(O)C1CCC1 | inactive | 
C/C(=N\O)[C@@H](C)NCC(C)(C)CN[C@H](C)/C(C)=N/O | inactive | 
O=C(C1CCCCC1)N1CC(=O)N2CCCc3ccccc3C2C1 (configuration not stated) | inactive | 
CNC(=O)c1cnn(-c2nc(N)c3ncn([C@@H]4O[C@H](CO)[C@@H](O)[C@H]4O)c3n2)c1 | inactive | 
O=C(CCCl)NCc1ccccc1 | inactive | 
CCCCCOc1ccccc1/C(=C\SC)n1ccnc1 | inactive | 
O=[N+]([O-])c1cncn1CCN1CCOCC1 | inactive | 
O=C(OCCN1CCOCC1)c1cccnc1Nc1cccc(C(F)(F)F)c1 | inactive | 
CCCc1ncc(C(=O)O)s1 | inactive | 
Nc1cc(C(F)(F)F)ccc1S | inactive | 
CCS(=O)(=O)c1ccc(OC)c(C(=O)OC)c1 | inactive | 
O=C(CS(=O)Cc1ccco1)NC/C=C\COc1cc(CN2CCCCC2)ccn1 (configuration not stated) | inactive | 
CC(C)Cc1ccc(C(C)C(=O)OCc2ccccn2)cc1 (configuration not stated) | inactive | 
COc1ccc(OC(=O)N(CC(=O)O)Cc2ccc(OCCc3nc(-c4ccccc4)oc3C)cc2)cc1 | inactive | 
Cc1ccc(-c2ccccc2C#N)cc1 | inactive | 
[O-][n+]1cccc(/C(Cl)=N/OC[C@@H](O)CN2CCCCC2)c1 | inactive | 
Cc1ccc2c(Cl)cc(Cl)c(O)c2n1 | inactive | 
CC(C)OP(=O)(CP(=O)(OC(C)C)OC(C)C)OC(C)C | inactive | 
COCCc1ccc(OCC2CO2)cc1 (configuration not stated) | inactive | 
O=C1Nc2ccccc2C1(c1ccc(O)cc1)c1ccc(O)cc1 | inactive | 
COc1cc(S(N)(=O)=O)cc(C(=O)O)c1OC | inactive | 
Cc1sccc1Br | inactive | 
COc1c(N2C[C@@H]3CCCN[C@@H]3C2)c(F)cc2c(=O)c(C(=O)O)cn(C3CC3)c12 | inactive | 

— PubChem BioAssay (NCATS)
